Bioassay records from PubChem BioAssay.
SARS PLP yeast: blocks SARS-CoV papain-like protease in a yeast assay | S. cerevisiae expressing SARS-CoV PLpro, growth rescue | Potency, µM (series often up to 32.9 µM), for the others: at the top dose activity, positive = growth rescue, usual class: activators | actives 0.19% (n = 330,000); calls by dose curve; further: potency means the concentration at half of the fitted maximal effect; 0% is about no effect; nearly all actives have a fitted effect of over 55% in size
NS1 inh: blocks influenza NS1 protein function; actives 0.4% (n = 270,000); Potency, µM (highest dose often 46.1 µM), for the others: top-dose activity, positive = more growth; calls by dose curve; further: potency means the concentration at half of the fitted maximal effect; actives are rising curves; nearly all actives have a fitted effect of over 50% in size
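Recovery from NS1-induced slow growth read by OD600 in budding yeast switched to galactose assay medium (pH 6.0, -URA) at 1:100 dilution. Compound 23 nl per well; the matching strain lacking NS1 serves as control.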
LmPK inhibitor: LmPK (Leishmania mexicana) enzyme inhibition | Q27686 | purified LmPK, Kinase-Glo ATP luminescence, 1 h | Potency, µM (highest dose often 57.5 µM), for inactives: top-dose activity change, negative = inhibition, actives largely listed as inhibitors | actives 0.37% (n = 290,000) | AID 1721; further: potency means the concentration at half of the fitted maximal effect; on the % scale 0 is the no-effect control and ±100 the full control effect
Target sequence (Q27686 whole entry, looked up): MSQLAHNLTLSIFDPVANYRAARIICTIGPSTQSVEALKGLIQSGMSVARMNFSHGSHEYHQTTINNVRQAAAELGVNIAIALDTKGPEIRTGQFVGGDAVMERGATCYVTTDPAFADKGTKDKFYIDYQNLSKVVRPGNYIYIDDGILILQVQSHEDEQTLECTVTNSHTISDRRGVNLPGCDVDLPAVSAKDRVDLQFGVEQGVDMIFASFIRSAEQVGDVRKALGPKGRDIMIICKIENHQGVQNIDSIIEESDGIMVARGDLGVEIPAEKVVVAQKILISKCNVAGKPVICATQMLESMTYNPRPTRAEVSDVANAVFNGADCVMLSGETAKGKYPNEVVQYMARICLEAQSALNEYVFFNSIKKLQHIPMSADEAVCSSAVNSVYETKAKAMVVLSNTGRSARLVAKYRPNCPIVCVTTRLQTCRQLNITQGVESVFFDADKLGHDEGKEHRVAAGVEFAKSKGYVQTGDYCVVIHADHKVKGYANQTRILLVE
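Pyruvate kinase activity monitored as ATP production (luciferase luminescence). Conditions: 0.1 nM enzyme, 0.5 mM PEP, 0.1 mM ADP, 1 h, RT; normalized against uninhibited and no-enzyme wells.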
Shiga inhibitor: Shiga toxin inhibition; inhibition, % at 38.7 µM; Vero cells, Shiga toxin protein synthesis inhibition reporter; actives 9.2% (n = 290,000); in the data active means inhibition mostly above about 28%, no sharp cut-off; inactive means mostly below about 43%; further: 0% is about no effect
Cycloheximide cs: counter-screen hit for Shiga toxin inhibitors, cycloheximide. actives 12% (n = 300,000). AID 2314. cell reporter, cycloheximide protein synthesis inhibition counterscreen. max response, %; in the data active means max response mostly above about 13%, no sharp cut-off; inactive means mostly below about 14%; further: read at 38.3 µM for the half of the compounds with a filed dose; 0% is about no effect
Tb PYK inh: inhibitors of Trypanosoma brucei pyruvate kinase | Potency, µM (doses to about 76.8 µM), inactives show at the highest dose activity, negative = inhibition, usual class: inhibitors | TbPYK enzyme, Kinase-Glo Plus ATP luminescence, 45 min | Q57TT1 | actives 0.12% (n = 410,000); further: potency means the concentration at half of the fitted maximal effect; on the % scale 0 is the no-effect control and ±100 the full control effect; nearly all actives have a fitted effect of over 50% in size
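Glycolytic pyruvate kinase of T. brucei was incubated with substrate, test compound and 130 uM ADP for 45 minutes at room temperature. Luminescent Kinase-Glo Plus signal was measured after 10 minutes.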
* marks the source's active call; other numbers are inactive results; u = inconclusive; x = no result shown; [ ] = another dose, or the depositor's remark. The entries come from a sample that favours hits as a whole. Unless noted, the call rests on the fitted dose curve; in most records, active means well fitted curve in the direction sought with a large enough effect; inconclusive means small, poorly fitted or top-dose-only effect, or another doubt; inactive means no such curve, though single readings can be large; an effect the other way counts as inactive or inconclusive.

SMILES	SARS PLP yeast	NS1 inh	LmPK inhibitor	Shiga inhibitor	Cycloheximide cs	Tb PYK inh
CCCC(=O)N1CC(=O)Nc2ccc(C)cc2C1c1ccccc1 (configuration not stated)	2.7%	0.6%	5.7%	25.6	5.8	-0.5%
CC(OC(=O)CSc1ccc(F)cc1)C(=O)NC1(C#N)CCCCC1 (configuration not stated)	2.1%	8.5%	-3.4%	18.0	7.3*	-3.9%
CC(C)CNS(=O)(=O)c1ccc(C(=O)Nc2ccc3c(c2)OCCO3)cc1	0.6%	2.8%	-2.7%	96.7*	54.1*	3.0%
O=[N+]([O-])c1ccc(C(O)CNC(=S)Nc2ccccc2)cc1 (configuration not stated)	-2.6%	1.2%	0.6%	-9.3	1.6	3.0%
CCOC(=O)c1c(C)[nH]c(C)c1S(=O)(=O)N1CCC(C(=O)Nc2ccc(C)cn2)CC1	x	x	x	x	x	0.7%
Cc1ccc(OCc2nc3ccccc3n2CCOc2ccc(Cl)cc2)cc1	x	x	x	x	x	2.9%
Cc1ccc(SCC(=O)Nc2nccs2)cc1	-1.9%	-1.9%	-2.7%	70.9*	42.5*	-3.9%
O=C(O)CCC(=O)N1CCCC1C(=O)O (configuration not stated)	x	-11.1%	x	x	x	x
Oc1cccc2nc3ccccc3nc12	-6.5%	-36.2%	-1.7%	43.7	20.9*	0.0%
CC(=O)NC(c1cccc([N+](=O)[O-])c1)c1c(OC(C)=O)ccc2ccccc12 (configuration not stated)	x	x	x	x	x	7.3%
CSc1nn(-c2ccc(C(=O)OCC(=O)NC(=O)NC(C)C)cc2)c(=S)s1	-7.1%	4.9%	-1.5%	31.8	26.7*	-7.2%
CC(C)(C)c1ccc(OCCCC(=O)N2CCOCC2)cc1	0.6%	-1.6%	0.8%	55.1*	39.8*	1.0%
COc1ccc(N2CCN(c3nc4ccccn4c(=O)c3C=O)CC2)cc1	6.3%	-2.9%	0.6%	16.0	13.1*	-10.3%
COC(=O)c1ccc(NC(=O)CN(C)S(=O)(=O)c2ccc(Br)s2)cc1	x	x	x	x	x	2.7%
Cn1c(=O)c2c([nH]c(=O)n2C)n(Cc2ccccc2)c1=O	x	x	x	x	x	-7.8%
Cc1ccc(N2Cc3ccccc3C2=S)cc1	0.0%	x	-10.8%	81.8*	36.9*	-0.1%
C/C(=N/NC(=O)c1ccoc1C)c1cccc(NC(=O)C2CC2)c1	3.8%	-6.1%	0.2%	73.2*	63.4*	9.8%
N#Cc1cnc2sc3ccccc3n2c1=N	-4.2%	-67.7%	-19.1%	50.6*	47.2*	1.3%
Cn1cccc1/C=N/N1CCN(c2ccccc2)CC1	-1.4%	x	0.1%	130.3*	40.8*	-14.3%
CCOc1ccc(C(=O)Nc2ccc3c(c2)OCCO3)cc1[N+](=O)[O-]	3.8%	x	1.8%	66.7	13.6	4.8%
O=C(N/N=C/c1cccnc1)c1ccccc1OCc1cccc(Br)c1	-3.5%	x	7.9%[11.5 µM]	-21.6	-2.1	-2.6%
Clc1ccc(CNc2ccccc2NCc2ccc(Cl)nc2)cn1	-1.8%	-2.1%	-0.2%	-6.8	15.4	-18.7%
COc1cccc2c3c(c(=O)[nH]c12)CCC(C)(C)O3	-8.1%	-14.3%	-1.2%	36.3	13.2*	-8.0%
COc1cc2ncc3c(-c4ccc(C)cc4)nn(-c4ccc(F)cc4F)c3c2cc1OC	x	x	x	x	x	-5.7%
COC(=O)c1cccc(NC(=O)c2ccc(OC)c(Cl)c2)c1	-1.4%	-15.4%	-5.9%	64.6	17.2	-2.5%
SMILES	SARS PLP yeast	NS1 inh	LmPK inhibitor	Shiga inhibitor	Cycloheximide cs	Tb PYK inh
C=C/C=C/CC1=C(C)[C@@H](OC(=O)[C@@H]2[C@@H](/C=C(\C)C(=O)OC)C2(C)C)CC1=O (tested in a mixture with another compound)	x	x	x	x	x	-3.8%
CCOC(=O)C1=NN(c2ccc(Cl)cc2)C(=O)C1	-2.2%	0.5%	-2.5%	121.1*	57.0*	-13.3%
Cc1cc(F)ccc1NC(=O)C1CCN(C(=O)c2cnn(-c3ccccc3)c2-n2cccc2)CC1	x	x	x	x	x	4.4%
[O-]/[N+](=C/c1ccco1)c1ccccc1	-0.8%	-26.8%	2.6%	39.7	23.2*	-0.2%
COc1ccccc1CNC(=O)Cc1csc2nc(-c3ccc(F)cc3)cn12	x	x	x	x	x	1.2%
CSc1cccc(NC(=O)COc2ccccc2C)c1	-1.1%	x	1.9%	47.5*	15.7*	-1.0%
CCc1nnc(NC(=O)c2ccc(C)o2)s1	-1.4%	-8.3%	-2.2%	44.0*	36.2*	5.0%
COc1ccc(NC(=O)C2C(=O)N(CCO)C3(C)CC2c2ccccc2O3)cc1 (configuration not stated)	-0.8%	-3.7%	1.3%	77.5	12.8	0.6%
